This is an account of results in PubChem BioAssay (NCI).

Among the test systems are HCT-15 colon; HT29 colon; SNB-19 CNS; U251 CNS; PC-3 prostate; SK-MEL-5 melanoma; UACC-62 melanoma; LOX IMVI melanoma; SK-MEL-28 melanoma.
Experiment in all cases: NCI-60 one-dose screen, 48 h (100 = growth as untreated, 0 = no growth, -100 = all killed)
Settings in all cases: 10 µM unless noted

Structures are written as SMILES. About 83,000 compounds went through this panel and 20% of them were active in at least one assay; those are over-represented in the sample as a whole.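 Single-dose data. Exposure time 48 hours. Values below 10 considered active.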 A number with no mark means an inactive call. The source made the active and inactive calls.

In the case of `c1cc(C2=N[C@@H]3c4ccccc4C[C@@H]3O2)nc(C2=N[C@@H]3c4ccccc4C[C@@H]3O2)c1`, the growth in the experiment with HCT-15 colon is 94.7%; in the experiment with HT29 colon, 105%; in the experiment with SNB-19 CNS, 97.7%; in the experiment with U251 CNS, 101%; in the experiment on PC-3 prostate, 98.3%; with SK-MEL-5 melanoma, 102%. The growth in the experiment on UACC-62 melanoma is 102%; in the experiment with LOX IMVI melanoma it was 97%; in the experiment with SK-MEL-28 melanoma, 108%.
In the case of `CCCCCCCCCCCCCCCCCCNC(=O)[C@H]1CSC(c2cccs2)N1` (some centres not stated), the growth is 42.5% with HCT-15 colon; -35% (active) with HT29 colon; 27.8% in the experiment with SNB-19 CNS; -83.8% (active) in the experiment on U251 CNS; 38.5% in the experiment with PC-3 prostate; -66.2% (active) in the experiment on SK-MEL-5 melanoma. Besides, the growth with UACC-62 melanoma was -92.1% (active); in the experiment with LOX IMVI melanoma, 14.2%; in the experiment with SK-MEL-28 melanoma, -89.7% (active).
With `Cc1cc(N/N=C/c2nc(-c3ccc(Br)cc3)oc2C)c2cc(Cl)ccc2n1`, the growth in the experiment on HCT-15 colon was 37.9%; in the experiment with HT29 colon, 13.5%; in the experiment on SNB-19 CNS it was 60.1%; in the experiment on U251 CNS, 13.9%; in the experiment on PC-3 prostate, 80.7%; with SK-MEL-5 melanoma it was 92.6%. The growth with UACC-62 melanoma was 82.9%; in the experiment on LOX IMVI melanoma, 20.8%; with SK-MEL-28 melanoma, 60.7%.
As to `O=[N+]([O-])c1ccc(/C=C/C2(CCl)OCCO2)cc1`, the growth in the experiment on HCT-15 colon is 109%; in the experiment on HT29 colon it was 92.5%; in the experiment on SNB-19 CNS, 95.6%; in the experiment with U251 CNS, 97.3%; in the experiment on PC-3 prostate it was 96.4%; with SK-MEL-5 melanoma, 104%. Also, the growth with UACC-62 melanoma was 89.8%; in the experiment with LOX IMVI melanoma, 80.6%; in the experiment on SK-MEL-28 melanoma, 112%.
As to `COc1cccc(-c2cc3c(O)cc(C#N)cc3[nH]2)c1`, the growth in the experiment on HCT-15 colon was 80.9%; in the experiment on HT29 colon, 94.6%; in the experiment with SNB-19 CNS it was 93.1%; in the experiment on U251 CNS, 85.3%; with PC-3 prostate it was 81.8%; with SK-MEL-5 melanoma, 82.1%. Moreover, the growth is 70.9% in the experiment with UACC-62 melanoma, 92.4% in the experiment on LOX IMVI melanoma and 97.8% in the experiment with SK-MEL-28 melanoma.
As to `COc1cc(-c2nn(-c3cccc(NC(=O)c4ccc(N5CCOCC5)c(C(F)(F)F)c4)c3)cc2-c2ccncc2)ccc1Cl`, the growth in the experiment with HCT-15 colon was 16.7%; in the experiment on HT29 colon it was -13.3% (active); with SNB-19 CNS, 45.1%; in the experiment on U251 CNS, 2.49% (active); in the experiment on PC-3 prostate, 8.17% (active); in the experiment with SK-MEL-5 melanoma, 3.41% (active). Moreover, the growth was 8.35% (active) in the experiment with UACC-62 melanoma, 13.7% in the experiment with LOX IMVI melanoma and 28.4% in the experiment with SK-MEL-28 melanoma.
Take `COc1ccc(C2C(C#N)=C(N)Oc3c2ccc2ccccc32)cc1` (configuration not stated): the growth with HCT-15 colon is 28.3%; with HT29 colon, 34.1%; in the experiment on SNB-19 CNS, 46.7%; in the experiment with U251 CNS, 35.4%; in the experiment on PC-3 prostate, 39.9%; in the experiment with SK-MEL-5 melanoma, 31.2%. Moreover, the growth with UACC-62 melanoma was 23.6%; with LOX IMVI melanoma it was 27.1%; in the experiment with SK-MEL-28 melanoma it was 52.2%.
With `CC(C)C1=CC2=C(C=O)C[C@@H]3[C@](C)(CCC[C@@]3(C)C(=O)OCC#CCN3CCCC3)[C@H]2CC1`, the growth was 60.9% in the experiment on HCT-15 colon; 18.5% with HT29 colon; 85.2% in the experiment with SNB-19 CNS; 56.1% with U251 CNS; 54.9% in the experiment with PC-3 prostate; 65.1% in the experiment with SK-MEL-5 melanoma. The growth in the experiment on UACC-62 melanoma is 77.4%; in the experiment on LOX IMVI melanoma it was 91.9%; with SK-MEL-28 melanoma it was 96.8%.
As for `COc1ccc(Nc2[nH]n3c(=O)cc(C)nc3c2C(N)=O)c(OC)c1`, the growth is 102% with HCT-15 colon; 92.2% in the experiment with HT29 colon; 96% in the experiment on SNB-19 CNS; 94.1% in the experiment with U251 CNS; 99.7% with PC-3 prostate; 98.1% in the experiment with SK-MEL-5 melanoma. Besides, the growth in the experiment on UACC-62 melanoma was 84%; with LOX IMVI melanoma, 95.6%; with SK-MEL-28 melanoma, 109%.
As to `S=c1[nH]nc(-c2cc3ccc2CCc2ccc(cc2)CC3)n1-c1ccccc1`, the growth is 89.7% with HCT-15 colon; 90.8% in the experiment on HT29 colon; 93.3% in the experiment on SNB-19 CNS; 94.5% with U251 CNS; 83.9% in the experiment with PC-3 prostate; 96.5% in the experiment on SK-MEL-5 melanoma. In addition, the growth in the experiment on UACC-62 melanoma was 76.2%; with LOX IMVI melanoma it was 98%; in the experiment with SK-MEL-28 melanoma, 98.8%.
Take `N/C(=N\C(N)=N\c1nc2ccccc2s1)c1cccc(Br)c1`: the growth in the experiment with HCT-15 colon is 44.2%; with HT29 colon, 104%; in the experiment with SNB-19 CNS it was 90.9%; in the experiment with U251 CNS, 38.3%; in the experiment on PC-3 prostate, 63.2%; with SK-MEL-5 melanoma, 94.6%. Also, the growth in the experiment with UACC-62 melanoma is 84.7%; in the experiment on LOX IMVI melanoma, 33.2%; with SK-MEL-28 melanoma, 94.5%.
On to `COc1ccc(C2C=C(c3ccc(Cl)cc3)N=C3SC=C(C)N32)c(Br)c1` (configuration not stated), for which the growth in the experiment on HCT-15 colon was 25.4%; in the experiment with HT29 colon, 4.51% (active); with SNB-19 CNS it was 78.2%; in the experiment on U251 CNS, 49.7%; in the experiment with PC-3 prostate, 60.7%; in the experiment on SK-MEL-5 melanoma, 48.9%. In addition, the growth in the experiment on UACC-62 melanoma is 58.1%; in the experiment on LOX IMVI melanoma, 16.7%; with SK-MEL-28 melanoma, 38.4%.
Regarding `Cc1c(C(=O)/C=C/c2csc3ccccc23)[n+](=O)c2ccccc2n1[O-]`, the growth is 48.7% in the experiment with HCT-15 colon; 28.3% with HT29 colon; 73.7% with SNB-19 CNS; 40.2% in the experiment with U251 CNS; 47.1% in the experiment with PC-3 prostate; 79.5% with SK-MEL-5 melanoma. The growth with UACC-62 melanoma was 70.5%; with LOX IMVI melanoma, 34.1%; in the experiment on SK-MEL-28 melanoma it was 105%.
With `Cc1nc2ncccc2nc1Nc1ccc(S(=O)(=O)Nc2ccccn2)cc1`, the growth with HCT-15 colon was 123%; with HT29 colon it was 121%; in the experiment with SNB-19 CNS, 88.5%; in the experiment with U251 CNS, 94.4%; in the experiment with PC-3 prostate it was 88.1%; with SK-MEL-5 melanoma, 99%. For the same compound, the growth is 89.4% in the experiment on UACC-62 melanoma, 85.1% in the experiment on LOX IMVI melanoma and 101% with SK-MEL-28 melanoma.
Regarding `COc1cc(NC(N)=NCCC(C)(C)Oc2ccc(C(F)(F)F)cc2)ncc1C#N`, the growth was -70.7% (active) with HCT-15 colon; -79.4% (active) in the experiment on HT29 colon; 27.8% in the experiment with SNB-19 CNS; -98.2% (active) in the experiment with U251 CNS; 13.4% in the experiment with PC-3 prostate; -95.8% (active) with SK-MEL-5 melanoma. Further, the growth with UACC-62 melanoma is -51.8% (active); in the experiment on LOX IMVI melanoma, -97.2% (active); with SK-MEL-28 melanoma it was -79.2% (active).
Consider `COc1ccc(-c2nc(SCCC(C)C)nc(Nc3ccc(F)c(Cl)c3)c2C#N)cc1`, for which the growth with HCT-15 colon was 84.9%; with HT29 colon, 75.9%; in the experiment on SNB-19 CNS, 77.9%; in the experiment with U251 CNS, 33.7%; with PC-3 prostate it was 80%; with SK-MEL-5 melanoma, 94.1%. For the same compound, the values for the growth in the experiment on UACC-62 melanoma, in the experiment on LOX IMVI melanoma and in the experiment on SK-MEL-28 melanoma were 97.5%, 76.4% and 105%, respectively.
As for `CC12CCC3C4(C)COC(c5ccco5)OC4CCC3(C)C1CC(C1=CCOC1=O)O2` (configuration not stated), the growth in the experiment with HCT-15 colon was 97.7%; in the experiment with HT29 colon it was 105%; with SNB-19 CNS, 97.3%; in the experiment on U251 CNS it was 110%; in the experiment with PC-3 prostate, 90.5%; in the experiment on SK-MEL-5 melanoma it was 101%. Also, the growth in the experiment with UACC-62 melanoma was 87.8%; in the experiment with LOX IMVI melanoma, 106%; in the experiment with SK-MEL-28 melanoma it was 106%.
For `COc1cccc(-c2nc3sccn3c2-c2ccnc(NCCCNS(=O)(=O)c3ccc(C(F)(F)F)cc3)c2)c1`, the growth with HCT-15 colon is 38.7%; with HT29 colon it was 47.2%; with SNB-19 CNS, 69.4%; with U251 CNS it was 55.1%; in the experiment with PC-3 prostate, 29.1%; with SK-MEL-5 melanoma, 5.99% (active). The growth in the experiment on UACC-62 melanoma is 43%; with LOX IMVI melanoma, 55.3%; with SK-MEL-28 melanoma, 72.4%.
